Read-out in assay [1]: Macrophage colony-stimulating factor (MCSF), CSF1 (gene 1435)
The experiment in a line: BSK_hDFCGF_MCSF: BioMAP Diversity Plus: hDFCGF Assay for Macrophage colony-stimulating factor (MCSF) Biomarker Activity (AID 2283060). As to conditions: primary human foreskin fibroblasts; actives raise or lower the signal. In outline:
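fibroblasts (human foreskin, primary), 24 h post-dose; M-CSF by ELISA; bidirectional fit, DMSO = baseline.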

The nature of assay [2]: BSK_hDFCGF_SRB: Viability Assessment in the BioMAP Diversity Plus: hDFCGF Assay (AID 2283061).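 Further: cells exposed to compound for 24 h before the read.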 Conditions: primary human foreskin fibroblasts. In outline:
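SRB-based viability read on primary human skin fibroblasts at 24 h: TCA fixation, 0.1% dye, 560 nm. Gain or loss of signal is fitted against the DMSO negative control.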

Read-out in assay [3]: TIMP metallopeptidase inhibitor 1 (TIMP1), TIMP1 (gene 7076)
The experiment in a line: BSK_hDFCGF_TIMP1: BioMAP Diversity Plus: hDFCGF Assay for TIMP metallopeptidase inhibitor 1 (TIMP1) Biomarker Activity (AID 2283062). Conditions: primary human foreskin fibroblasts; actives raise or lower the signal. The method, boiled down:
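Bidirectional curve fitting against DMSO baseline yielded this endpoint, based on ELISA detection of TIMP-1 in primary human foreskin fibroblasts exposed to compound for 24 h.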

Read-out in assay [4]: Monokine induced gamma interferon (MIG), CXCL9 (gene 4283)
The experiment in a line: BSK_hDFCGF_MIG: BioMAP Diversity Plus: hDFCGF Assay for Monokine induced gamma interferon (MIG) Biomarker Activity (AID 2283063). Conditions: primary human foreskin fibroblasts; actives raise or lower the signal. The method, boiled down:
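Endpoint derived by bidirectional fitting relative to DMSO; MIG quantified via ELISA in primary human foreskin fibroblasts harvested 24 h after dosing.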

Read-out in assay [5]: Matrix Metallopeptidase 1 (MMP1), MMP1 (gene 4312)
The experiment in a line: BSK_hDFCGF_MMP1: BioMAP Diversity Plus: hDFCGF Assay for Matrix Metallopeptidase 1 (MMP1) Biomarker Activity (AID 2283064). Conditions: primary human foreskin fibroblasts; actives raise or lower the signal. In outline:
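MMP1 levels quantified by ELISA 24 h after dosing human dermal fibroblast cultures, with parallel SRB total-protein staining for overt cytotoxicity. Data fitted in both directions against DMSO baseline.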

Read-out in assay [6]: Vascular cell adhesion molecule 1 (VCAM1), VCAM1 (gene 7412)
The experiment in a line: BSK_hDFCGF_VCAM1: BioMAP Diversity Plus: hDFCGF Assay for Vascular cell adhesion molecule 1 (VCAM1) Biomarker Activity (AID 2283065).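 Further: VCAM-1 protein level quantified by ELISA after 24 h chemical exposure.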 As to conditions: primary human foreskin fibroblasts; actives raise or lower the signal. In outline:
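Measured after 24 h chemical treatment of primary human skin fibroblasts, VCAM-1 was detected by ELISA and concentration-response analysed in both directions versus DMSO vehicle.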

Read-out in assay [7]: Plasminogen activator inhibitor-1 (PAI1), SERPINE1 (gene 5054)
The experiment in a line: BSK_hDFCGF_PAI1: BioMAP Diversity Plus: hDFCGF Assay for Plasminogen activator inhibitor-1 (PAI1) Biomarker Activity (AID 2283066). Conditions: primary human foreskin fibroblasts; actives raise or lower the signal. The method, boiled down:
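PAI-1 levels in human dermal foreskin fibroblasts were quantified by ELISA 24 h after dosing, with gain or loss analysed against DMSO. Overt cytotoxicity was checked by sulforhodamine B total-protein staining in parallel cultures.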

Read-out in assay [8]: Intercellular Adhesion Molecule 1 (ICAM1), ICAM1 (gene 3383)
The experiment in a line: BSK_KF3CT_ICAM1: BioMAP Diversity Plus: KF3CT Assay for Intercellular Adhesion Molecule 1 (ICAM1) Biomarker Activity (AID 2283067). Conditions: primary human keratinocytes with fibroblasts; actives raise or lower the signal. The method, boiled down:
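Bidirectional curve fitting against a DMSO baseline was applied to ICAM-1 ELISA signal from primary human skin co-cultures harvested 24 h after treatment, with SRB staining of parallel wells for overt cytotoxicity.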

Read-out in assay [9]: Interferon-gamma inducible Protein 10 (IP10), CXCL10 (gene 3627)
The experiment in a line: BSK_KF3CT_IP10: BioMAP Diversity Plus: KF3CT Assay for Interferon-gamma inducible Protein 10 (IP10) Biomarker Activity (AID 2283068). As to conditions: primary human keratinocytes with fibroblasts; actives raise or lower the signal. In outline:
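ELISA read-out of IP-10 after 24 h chemical dosing of human skin primary co-culture (keratinocytes, foreskin fibroblasts). Gain or loss of signal relative to DMSO, bidirectional curve fit.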

Assay [10] can be described thus: BSK_KF3CT_SRB: Viability Assessment in the BioMAP Diversity Plus: KF3CT Assay (AID 2283069).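 Further: read 24 h after compound addition.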 Conditions: primary human keratinocytes with fibroblasts. The method, boiled down: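 Cytotoxicity was gauged by SRB staining (0.1% SRB, 10% TCA fixation, 560 nm) of parallel cultures at 24 h. The cells were primary human skin keratinocytes co-cultured with fibroblasts, and activity was fitted in both directions against DMSO.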

Read-out in assay [11]: Interleukin-1 alpha (IL1a), IL1A (gene 3552)
The experiment in a line: BSK_KF3CT_IL1a: BioMAP Diversity Plus: KF3CT Assay for Interleukin-1 alpha (IL1a) Biomarker Activity (AID 2283070). Conditions: primary human keratinocytes with fibroblasts; actives raise or lower the signal. In outline:
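IL-1a was detected by ELISA 24 h after chemical treatment of a co-culture of human skin keratinocytes and foreskin fibroblasts. Gain or loss of signal was fitted against the DMSO baseline.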

Read-out in assay [12]: TIMP metallopeptidase inhibitor 2 (TIMP2), TIMP2 (gene 7077)
The experiment in a line: BSK_KF3CT_TIMP2: BioMAP Diversity Plus: KF3CT Assay for TIMP metallopeptidase inhibitor 2 (TIMP2) Biomarker Activity (AID 2283071). Conditions: primary human keratinocytes with fibroblasts; actives raise or lower the signal. In outline:
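TIMP-2 measured by ELISA at 24 h in human keratinocyte/fibroblast primary co-cultures exposed to chemicals. Both increases and decreases were fitted against DMSO. Parallel cultures were stained with SRB for total protein as an overt-cytotoxicity check.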

Read-out in assay [13]: C-C motif chemokine 2 (Homo sapiens) (UniProt P13500)
The experiment in a line: BSK_KF3CT_MCP1: BioMAP Diversity Plus: KF3CT Assay for Monocyte Chemoattractant Protein 1 (MCP1/CCL2) Biomarker Activity (AID 2283073). Conditions: primary human keratinocytes with fibroblasts; actives raise or lower the signal. The method, boiled down:
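Biomarker MCP-1 is measured by ELISA in primary human keratinocytes co-cultured with foreskin fibroblasts, 24 h after chemical treatment; DMSO serves as the negative control and activity baseline.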

Read-out in assay [14]: Matrix Metallopeptidase 9 (MMP9), MMP9 (gene 4318)
The experiment in a line: BSK_KF3CT_MMP9: BioMAP Diversity Plus: KF3CT Assay for Matrix Metallopeptidase 9 (MMP9) Biomarker Activity (AID 2283074).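 On AC50: MMP9 protein level quantified by ELISA in the co-culture.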 As to conditions: primary human keratinocytes with fibroblasts; actives raise or lower the signal. In outline:
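MMP-9 quantified by ELISA after 24 h chemical treatment of primary human skin keratinocyte/fibroblast co-cultures; gain or loss fitted against DMSO, with parallel SRB staining (0.1% SRB, 560 nm) for overt cytotoxicity.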

Read-out in assay [15]: urokinase plasminogen activator (uPA), PLAU (gene 5328)
The experiment in a line: BSK_KF3CT_uPA: BioMAP Diversity Plus: KF3CT Assay for urokinase plasminogen activator (uPA) Biomarker Activity (AID 2283075). As to conditions: primary human keratinocytes with fibroblasts; actives raise or lower the signal. The method, boiled down: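 ELISA read-out of uPA 24 h after dosing human skin keratinocytes co-cultured with foreskin fibroblasts. Signal change fitted both ways relative to DMSO; sulforhodamine B on parallel cultures marks overt cytotoxicity.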

Read-out in another assay: CD40, CD40 (gene 958)
The experiment in a line: BSK_LPS_CD40: BioMAP Diversity Plus: LPS Assay for CD40 Biomarker Activity (AID 2283076). Conditions: primary human HUVEC with PBMC; actives raise or lower the signal. The method, boiled down: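 Using a multiplexed primary human co-culture (umbilical vein endothelium plus PBMC), CD40 was read by ELISA 24 h after dosing, with cytotoxicity tracked by sulforhodamine B staining of parallel cultures and activity fitted bidirectionally versus DMSO.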

Read-out in assay [16]: E-selectin (Homo sapiens) (UniProt P16581)
The experiment in a line: BSK_LPS_Eselectin: BioMAP Diversity Plus: LPS Assay for Eselectin Biomarker Activity (AID 2283077). As to conditions: primary human HUVEC with PBMC; actives raise or lower the signal. The method, boiled down:
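Dose chemical onto LPS-driven HUVEC/PBMC co-culture; after 24 h, run ELISA for E-selectin; fit up- and down-going responses relative to DMSO control.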

Read-out in assay [17]: Interleukin-8 (IL8), CXCL8 (gene 3576)
The experiment in a line: BSK_LPS_IL8: BioMAP Diversity Plus: LPS Assay for Interleukin-8 (IL8) Biomarker Activity (AID 2283078). As to conditions: primary human HUVEC with PBMC; actives raise or lower the signal. The method, boiled down:
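In this LPS system, chemical-treated human umbilical vein endothelium/PBMC co-cultures were harvested at 24 h for IL-8 ELISA.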

A short description of assay [18]: BSK_LPS_SRB: Viability Assessment in the BioMAP Diversity Plus: LPS Assay (AID 2283079).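 Further: total protein by sulforhodamine B absorbance as a cytotoxicity measure; measured one day after compound addition; fitted in both directions against DMSO so loss or gain of signal counts.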 Conditions: primary human HUVEC with PBMC. The method, boiled down:
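Cytotoxicity endpoint in human endothelial–PBMC co-culture: 24 h exposure, then SRB (0.1%) staining, 560 nm read.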

“And” between values parts separate entries of the source, which are not always exact repeats. Equal values may be shown once. Where a structure was tested more than once in an assay, its records may differ in their call. The source made the active and inactive calls. How the source made its calls: active means hit-call score of the fitted dose curve at least 0.9, where 1 is the maximum; inactive means score below 0.9.

E-selectin (Homo sapiens), sequence (P16581 whole entry, looked up): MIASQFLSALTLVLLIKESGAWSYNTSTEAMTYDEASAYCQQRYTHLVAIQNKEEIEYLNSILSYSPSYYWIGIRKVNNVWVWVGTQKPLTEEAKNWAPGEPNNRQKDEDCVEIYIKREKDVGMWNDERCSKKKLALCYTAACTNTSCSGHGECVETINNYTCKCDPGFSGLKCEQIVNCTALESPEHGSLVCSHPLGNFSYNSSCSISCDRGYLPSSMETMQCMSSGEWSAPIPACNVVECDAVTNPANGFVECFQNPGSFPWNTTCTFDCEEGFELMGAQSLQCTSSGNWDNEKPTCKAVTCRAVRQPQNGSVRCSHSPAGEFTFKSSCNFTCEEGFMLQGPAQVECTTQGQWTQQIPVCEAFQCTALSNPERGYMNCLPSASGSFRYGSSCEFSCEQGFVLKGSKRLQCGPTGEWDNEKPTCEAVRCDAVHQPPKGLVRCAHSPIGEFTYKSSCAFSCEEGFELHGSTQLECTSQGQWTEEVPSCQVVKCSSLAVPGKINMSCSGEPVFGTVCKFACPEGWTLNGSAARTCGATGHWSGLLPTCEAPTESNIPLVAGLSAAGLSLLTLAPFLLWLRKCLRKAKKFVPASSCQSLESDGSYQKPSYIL

The term AC50 denotes the concentration at which the activity in the assay is half-maximal. On to `OCCCC(F)(F)C(F)(F)C(F)(F)C(F)(F)C(F)(F)C(F)(F)C(F)(F)F`, for which the AC50 in assay [1] is 15.6 µM (active) and 16.6 µM (active); in assay [2], 18.3 µM (active) and 17.2 µM (active); in assay [3], 14.6 µM (active) and 14.4 µM (active); in assay [4], 16.3 µM (active) and 14.6 µM (active); in [5], 13 µM (active) and 15 µM (active); in assay [6] it was 11 µM (active) and 9.2 µM (active). In addition, the AC50 in [7] is 15.3 µM (active) and 14.9 µM (active); in [8] it was 28.3 µM (active) and 47.3 µM (active); in [9], 23.9 µM (active) and 49.7 µM (active); in assay [10], 24.2 µM (active) and 49 µM (active); in [11], 24 µM (active) and 43.8 µM (active); in [12], 14.7 µM (active) and 37 µM (active). In addition, the AC50 was 27.3 µM (active) and 42.9 µM (active) in assay [13]; 20 µM (active) and 45 µM (active) in assay [14]; 22.8 µM (active) and 47.2 µM (active) in assay [15]; 45.6 µM (active) and 45.1 µM (active) in the assay with CD40, CD40 (gene 958); 50.6 µM (active) and 43.6 µM (active) in assay [16]; 53.5 µM (active) and 54.5 µM (active) in [17]. Also, the AC50 in [18] is 54 µM (active) and 46.2 µM (active).
Take `N=C(N)C(F)(F)C(F)(F)C(F)(F)C(F)(F)C(F)(F)C(F)(F)C(F)(F)F`: the AC50 in assay [1] is 40.9 µM (active) and 37.2 µM (active); in [2], 54.4 µM (active); in assay [6], 30 µM (active) and 18 µM (active); in [7], 55.3 µM (active) and 54.2 µM (active); with CD40, CD40 (gene 958), 41.5 µM (active); in [17], 46.8 µM (active). In addition, the AC50 in [18] is 55.1 µM (active). Moreover, the result in assay [2], in [3], in assay [5], in assay [8], in assay [9] and in assay [10] was inactive. Further, the outcome in assay [11] was “inactive”; in assay [12], “inactive”; in [13], “inactive”; in assay [14], “inactive”; in the assay with CD40, CD40 (gene 958) it was “inactive”; in assay [16], “inactive”. Moreover, the result in assay [17] and in [18] was inactive.

The record behind these values is PubChem BioAssay (EPA / NIEHS).
